Measurements reported in PubChem BioAssay AID624246 (National Center for Advancing Translational Sciences (NCATS), 2012).
Hit rate of the full screen: of about 370,000 compounds, about 100 (0.027%) were called active. The call rests on the fitted dose curve; in most records, active means well fitted inhibition curve with a large enough effect in the polarisation, with a control signal flat; inconclusive means small, poorly fitted or top-dose-only effect, or effect the other way, or a change in a side signal; inactive means no such curve, though single readings can be large or run the other way; the % refers to the polarisation. This excerpt belongs to a sample that is enriched for actives.

These molecules were tested against Transcriptional regulator ERG (Homo sapiens) (UniProt P11308) (assay: qHTS for Small Molecule Inhibitors of the ERG Ets/DNA interaction). Settings: fluorescence polarization, His-ERG Ets domain / labelled DNA; series mostly up to 76.9 µM.
From the text: The Ets family of proteins is a family of ~30 conserved transcription factors defined by the presence of an ~85 amino acid domain referred to as the Ets domain, which mediates sequence-specific DNA binding to a core DNA element GGAA/T.The Ets family member ERG has been linked to several neoplasms. […] More extensive studies of the effects of over-expression of ERG in prostate cells have recently been carried out and have shown that over-expression of ERG results in increased invasion. […] We will carry out a high throughout screen to identify inhibitors of the interaction between ERG and DNA using a fluorescence polarization (FP) assay with a His-tagged ERG Ets domain and fluorescently-labeled DNA probes to develop small molecule inhibitors of this interaction as probes to test this hypothesis and lay the groundwork for the development of targeted therapies against ERG. NIH Molecular Libraries Probe Production Network [MLPCN] NIH Chemical Genomics Center [NCGC] Grant: NS066464 PI Name: John Bushweller, University of Virgina
1.5 ul of protein solution (1 uM ERG domain in 300mM KCl, 50mM Tris-HCl, 1mM EDTA, 1mM DTT, pH 7.5); 20 nl Control plate and compound library plate; 1.5 ul mixture of 5 nM Fluorescein-DNA and 100nM Texas-615-DNA solution in same buffer as above solution; measure fluorescence polarization sequentially for fluorescein (Excitation = 480 nm, Emission = 535s, 535p nm) and Texas red (Excitation = 555 nm, Emission = 632s, 632p nm).

Sequence of Transcriptional regulator ERG (Homo sapiens) (P11308 whole entry, looked up, the tested form may be a part): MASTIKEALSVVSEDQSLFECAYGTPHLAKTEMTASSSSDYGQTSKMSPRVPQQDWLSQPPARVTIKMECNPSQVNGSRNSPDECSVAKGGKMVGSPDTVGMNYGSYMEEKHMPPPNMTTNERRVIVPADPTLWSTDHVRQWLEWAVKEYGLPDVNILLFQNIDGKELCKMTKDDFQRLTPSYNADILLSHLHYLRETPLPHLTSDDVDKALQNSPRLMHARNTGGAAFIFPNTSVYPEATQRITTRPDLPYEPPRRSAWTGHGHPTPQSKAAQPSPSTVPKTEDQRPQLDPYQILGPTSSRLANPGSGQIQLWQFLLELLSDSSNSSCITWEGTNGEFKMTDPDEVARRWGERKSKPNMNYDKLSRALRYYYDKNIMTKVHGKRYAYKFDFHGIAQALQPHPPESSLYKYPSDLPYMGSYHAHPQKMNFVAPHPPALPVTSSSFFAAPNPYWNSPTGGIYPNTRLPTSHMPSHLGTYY

Potency, inactive:
Cc1ccc(Cl)cc1NC(=O)CCC(=O)N1CC(C)Sc2ccccc21 (stereo unspecified), CCOc1ccccc1NC(=O)CN1CCCN(Cc2cccc(Cl)c2)S1(=O)=O, Cc1ccc(C)c(N2CCN(CCCNC(=O)Nc3ccc(Cl)cc3)CC2)c1, COc1ccccc1CNC(=O)CCCn1c(=O)c2ccccc2n(CC(=O)Nc2ccc(C)cc2Cl)c1=O, COc1ccc(C)cc1NC(=O)COCc1cc(-c2cccs2)on1, O=C(Cn1c(=O)n(-c2ccc(F)cc2)c(=O)c2sccc21)Nc1cccc(C(F)(F)F)c1, COc1ccc(OC)c(NC(=O)CSC2=Nc3ccccc3C3=NC(CC(=O)NCc4ccc(F)cc4)C(=O)N23)c1 (stereo unspecified), COC(=O)c1cc(S(=O)(=O)N2CCN(c3cc(Cl)ccc3C)CC2)c[nH]1, O=C(Nc1ccccc1F)C(c1ccccc1)N1Cc2ccccc2C1=O (stereo unspecified), CCCCNC(=O)CSc1nc2cc3c(cc2c(=O)n1CCCCCC(=O)NCc1ccc2c(c1)OCO2)OCO3, CCOC(=O)c1[nH]c(C)c(CCC(=O)NCc2ccccc2C)c1C, Cc1ccc(C(=O)CC2(O)C(=O)N(CCc3ccccc3)c3ccc(Br)cc32)cc1 (stereo unspecified), Fc1ccccc1Oc1ncnc2c1oc1ccccc12, CC(C)c1ccc(NC(=O)C2CCN(c3nc(-c4ccc(C(C)C)cc4)no3)CC2)cc1, CCOc1ccc(-c2nonc2NC(=O)c2oc3ccc(C)cc3c2C)cc1OCC, CC(=O)c1nn(-c2ccc(OC(F)(F)F)cc2)nc1Nc1ccccc1, COc1ccc(Br)cc1C1CC(=O)Nc2c1c(C)nn2-c1nc(C)cc(C)n1 (stereo unspecified), COc1ccc(NC(=O)CSC2=Nc3ccccc3C3=NC(CC(=O)NCc4ccccc4OC)C(=O)N23)cc1Cl (stereo unspecified), Cc1cc(C)c(-c2n[nH]c3c2C(c2ccccc2F)N(CCO)C3=O)c(O)c1 (stereo unspecified), Cc1ccc(-n2ncc3c(NCCCn4ccnc4)ncnc32)cc1Cl, N#Cc1ccc(-c2cccs2)nc1SCc1ccc(Br)cc1, COC(=O)c1sccc1S(=O)(=O)N(CC(=O)Nc1ccc(C)c(F)c1)c1ccc(C)c(C)c1, CCc1ccc(C(=O)CC2(O)C(=O)N(CCc3ccccc3)c3ccc(Br)cc32)cc1 (stereo unspecified), COc1ccc(CNC(=O)CC2Oc3ccc(C)cc3NC2=O)cc1 (stereo unspecified), COc1cc(NC(=O)Cn2nc(-c3ccc(C)c(C)c3)ccc2=O)cc(OC)c1, Cc1ccc2oc(=O)c3cnn(CC(=O)NCc4ccccc4Cl)c3c2c1, Cc1ccc(CCNC(=O)C2CCN(c3nnc(-n4cccc4CNc4ccc(C)cc4)s3)CC2)cc1, COc1ccc(NC(=O)CCCc2nnc3n(CCC(C)C)c(=O)c4sccc4n23)c(OC)c1, CCOc1ccc(CNC(=O)c2cccc(Nc3nc4ccccc4n4nnnc34)c2)cc1OC, CCc1ccc(NC(=O)c2nn(-c3ccc(C)cc3)c(=O)n(C)c2=O)cc1, Cc1ccc(C(=O)NCCSc2c(C)[nH]c3ccccc23)cc1C, CCOc1cc(C2c3c(-c4ccc(Br)cc4)n[nH]c3C(=O)N2c2ccc(Cl)cc2)ccc1O (stereo unspecified), O=C(/C=C/c1ccccc1)Nc1cc(-c2nc3cc(Cl)ccc3o2)ccc1Cl, CCOc1ccccc1CNC(=O)c1ccc(-n2c(C)cc3c2CCC(C)C3)cc1 (stereo unspecified), CCOC(=O)c1ccc(CN(Cc2ccccc2)S(=O)(=O)c2ccc(Cl)cc2)cc1, COc1cccc(N=C2SC(C(=O)Nc3cccc(Cl)c3)CC(=O)N2C)c1 (stereo unspecified), Cc1ccc(CNC(=O)CSc2c3c(nc4cc(Cl)ccc24)CCCC3)cc1, O=C(NCc1ccccc1)c1ccc2c(c1)nc1n2CCCCC1, Cc1c(CNC2CCCCC2)c(C(=O)O)c(C)n1Cc1cccc(Cl)c1, Cc1nn2c(=O)cc(COC(=O)c3cccc(NC(=O)COc4ccccc4Cl)c3)nc2s1, Cc1nn(-c2ccc(N3CCCCC3)nn2)c(C)c1CCC(=O)NCc1ccccc1F, CC1=C(C(=O)OCC(C)C)C(c2ccc(OCc3ccccc3)cc2)N2C(=O)CCSC2=N1 (stereo unspecified), CC1Cc2cc(S(=O)(=O)CCC(=O)Nc3ccc(F)c(Cl)c3)ccc2N1C(=O)C1CC1 (stereo unspecified), CC1CCN(C(=O)Cn2c(=O)n(-c3ccc(Cl)cc3)c(=O)c3c4c(sc32)CCC4)CC1, CCc1nn(CC(=O)Nc2cccc(C)c2C)c(=O)c2cc3sccc3n12, Cc1ccc(C)c(Oc2c(C(F)(F)F)oc3c(CN4CCN(C)CC4)c(O)ccc3c2=O)c1, CCOc1ccc(C2C(=O)N(C3CCCCC3)CC(=O)N2CCC2=CCCCC2)cc1OC (stereo unspecified), COc1ccc(-c2cn3nc(N4CCC(C(=O)Nc5cccc(C)c5C)CC4)sc3n2)cc1, CCOC(=O)c1scc(-c2ccccc2)c1S(=O)(=O)Nc1ccccc1F, CCN1C(=O)c2ccccc2S(=O)c2ccc(C(=O)NCc3ccc(F)cc3)cc21 (stereo unspecified), COC(=O)c1scc(-c2ccccc2)c1S(=O)(=O)Nc1ccccc1, Cc1ccccc1CNC(=O)C1CCCN(S(=O)(=O)N(C)c2ccc(F)cc2)C1 (stereo unspecified), O=C1Cc2cc(S(=O)(=O)Nc3ccc(OC(F)(F)F)cc3)cc3c2N1CCC3, COc1ccc(CCNC(=O)c2c3c(nc4ccccc24)C(=O)N(C2CCCCC2)C3)cc1OC, CCOC(=O)c1sc(NC(=O)/C=C/c2ccc(C(C)C)cc2)c(C(=O)OCC)c1C, O=C(/C=C/c1cn(CC(O)CN2CCc3ccccc32)c2ccccc12)c1ccc(Br)cc1 (stereo unspecified), COc1ccccc1-c1cc2nc(C)c(CCC(=O)O)c(C)n2n1, Cc1ccccc1C(=O)NCc1nc(-c2ccc(Cl)cc2)no1, O=C(CSc1n[nH]c(-c2ccccc2)n1)N1CCCCC1, CCCn1c(NCc2ccc(N(CC)CC)cc2)nc2ccccc21, COc1ccccc1NC(=O)CN1C(=O)c2ccccc2Sc2ccc(C(=O)N3CCCC3)cc21
